In article PMC5540273 (PLoS ONE, 2017):

System: ACVR2B
Conditions: concentration: 1 μM, replicates: in singlicate; n = 1
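Note: KINOMEscan kinase panel screen.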

| Compound | %Inh |
| --- | --- |
| Cc1ccc(C(=O)N2CC[C@@H](O)C2)cc1-n1c(C)cc(OCc2ccc(F)cc2F)c(Br)c1=O | 0% |
| c1ccc(Oc2ccc(Nc3ccnc4cc(-c5ccc(CNCCN6CCOCC6)o5)ccc34)cc2)nc1 [GW567145] | 14% |
| CC(C)c1nc(-c2cccc(NS(=O)(=O)c3c(F)cccc3F)c2F)c(-c2ccnc(Nc3ccc(N4CCOCC4)nc3)n2)s1 [GSK2008607] | 86% |
| c1ccc(-c2cnc3nccnn23)cc1 [AH20685] | 0% |
| CCn1c(-c2nonc2N)nc2c(C#CC(C)(C)O)nc(OC[C@H](N)c3ccccc3)cc21 [GSK943949] | 0% |
| CSc1cccc2c(-c3ccncn3)c(-c3ccc(F)cc3)nn12 [GW514786] | 7% |
| FC(F)(F)c1ccc(/C=C/c2cncnc2Nc2ccc3[nH]c(Cc4ccccc4)nc3c2)cc1 [GW709199] | 37% |
| C[C@@H](Oc1cc(-n2cnc3cc(-c4ccnc(NCCS(C)(=O)=O)c4)ccc32)sc1C(N)=O)c1ccccc1Cl [GSK907232] | 3% |
| O=C(Nc1n[nH]c2cc(-c3ccoc3)ccc12)C1CC1 [SB-738481] | 46% |
| CC(C)(C)c1ccc2nccc(Nc3cccc(O)c3)c2c1 [GW856795] | 63% |
| Cl.Cl.NCC(NC(=O)c1cc(-c2ccccc2)c(-c2ccnc3[nH]ccc23)s1)c1ccccc1 (stereo not shown) [GSK1321561] | 18% |
| CCc1ccc(-c2ccc3c(c2)-c2c(cnn2C)S(=O)(=O)N3C)cc1 | 0% |
| Cl.Cl.NCC(NCc1ccc(-c2ccnc3[nH]ccc23)s1)c1ccccc1 (stereo not shown) [GSK1321565] | 0% |
| Cl.NC(=O)c1cccc(Nc2nccc(Nc3ccc(Oc4c(Cl)cccc4Cl)c(Cl)c3)n2)c1 [GW659009] | 0% |
| Cc1ccc(C)c(NC(=O)NC2CCN(c3ccnc(Nc4ccc(F)cc4)n3)C2)c1 (stereo not shown) [GSK1379720] | 0% |
| COC(=O)Nc1nc2cc(Oc3ccc(NC(=O)Nc4cc(C(F)(F)F)ccc4F)cn3)ccc2[nH]1.Cl.Cl [GW681170] | 0% |
| Cn1cc(-c2[nH]c3cc(NC(=O)[C@H](N)C4CCCCC4)cc4c3c2C=NNC4=O)cn1 | 44% |
| CCn1c(-c2nonc2N)nc2c(C#CC(C)(C)O)ncc(OCCCCN)c21.O=C(O)C(F)(F)F.O=C(O)C(F)(F)F [GSK507274] | 0% |
| NCCCC(NC(=O)c1cc(Br)c(-c2ccnc3[nH]ccc23)s1)c1ccccc1.O=C(O)C(F)(F)F.O=C(O)C(F)(F)F (stereo not shown) [GSK1287544] | 0% |

| Compound | %Inh |
| --- | --- |
| Cc1ccc(C(=O)Nc2ccc(Nc3ccnc4cc(-c5nccs5)ccc34)cc2O)cc1.Cl [GW494702] | 19% |
| CN(C)S(=O)(=O)c1cc(-c2ccc3nccc(-c4cccc(S(N)(=O)=O)c4)c3c2)cnc1N [GSK1669921] | 0% |
| COc1ccc(Nc2nccc(NCCNC(=O)c3cc4ccccc4s3)n2)cc1 [GSK1379896] | 0% |
| Cc1ccc(F)c(C(=O)Nc2cccc(-c3nn4ccccc4c3-c3ccnc(Nc4cccc(F)c4)n3)c2)c1F [GSK361061] | 43% |
| Nc1n[nH]c2cnc(-c3ccccc3)cc12 [SB-642124] | 13% |
| Cc1cccc(NC(=O)Nc2ccc(Oc3ncnc4ccn(C)c34)cc2)c1 | 0% |
| COc1cc2c(cc1OCCN1CCNCC1)ncc1c3ccc(C#N)cc3[nH]c21 | 0% |
| Fc1ccc(-c2ncn(C3CCNCC3)c2-c2ccnc(Oc3ccc(-c4ccccc4)cc3)n2)cc1 [SB-245391] | 0% |
| CC(=O)Nc1nc2cnc(Nc3cc(NC(=O)c4cccc(C5(C#N)CC5)c4Cl)ccc3C)nc2s1 | 0% |
| O=C(O)C(F)(F)F.O=C(O)C(F)(F)F.O=c1[nH]ccc2nc(N[C@@H]3CCCNC3)nc(Nc3ccc(S(=O)(=O)N4CCOCC4)cc3)c12 [GSK2177277] | 53% |
| Oc1cc(Nc2ccnc3cc(I)ccc23)ccc1F [GW552771] | 93.7% |
| COc1cccc(C(=O)Nc2cccc(Oc3ccc4nc(NC(=O)C5CC5)cn4n3)c2)c1 | 18% |
| O=C(Nc1cccc(Oc2ccc3nc(NC(=O)C4CC4)cn3n2)c1)c1ccccc1C(F)(F)F | 34% |
| Clc1ccc(-c2nn3ncccc3c2-c2ccnc(Nc3ccc4c(c3)OCCO4)n2)cc1 [GW829116] | 54% |
| O=C(Nc1cccc(-c2nn3ccccc3c2-c2ccnc(Nc3cccc(F)c3)n2)c1)c1c(F)ccc(F)c1Cl [GSK357952] | 13% |
| COC(=O)Nc1nc2ccc(Oc3ccc(NC(=O)Nc4cc(C(F)(F)F)ccc4F)cc3)cc2n1C.Cl [GW692089] | 0% |
| O=C(Nc1cccc(-c2nn3ncccc3c2-c2ccnc(Nc3ccccc3)n2)c1)c1c(F)cccc1F [GSK198271] | 25% |
| CN1CCN(CCCNc2nccc(-c3c(-c4ccc(F)cc4)nn4cc(C(F)(F)F)ccc34)n2)CC1 [GW621581] | 0% |
